# Test results from paper PMC4336329 (PLoS ONE, 2015).
# Hit rate of the full screen: of about 310,000 compounds, about 14,000 (4.5%) showed an effect of 50% or more. The effect is printed as a negative number. This is one part of a sample in which strong results are shown more often than they occur.
# Target: human ether-à-go-go-related gene (hERG) potassium channel (human, UniProt Q12809)
# Test: primary screen, population patch clamp on CHO cells stably expressing hERG; higher = less effect of the substance
# 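Also: peak tail current of the secondary pulse compared with the same well before compound.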
# human ether-à-go-go-related gene (hERG) potassium channel, sequence (Q12809 whole entry, looked up): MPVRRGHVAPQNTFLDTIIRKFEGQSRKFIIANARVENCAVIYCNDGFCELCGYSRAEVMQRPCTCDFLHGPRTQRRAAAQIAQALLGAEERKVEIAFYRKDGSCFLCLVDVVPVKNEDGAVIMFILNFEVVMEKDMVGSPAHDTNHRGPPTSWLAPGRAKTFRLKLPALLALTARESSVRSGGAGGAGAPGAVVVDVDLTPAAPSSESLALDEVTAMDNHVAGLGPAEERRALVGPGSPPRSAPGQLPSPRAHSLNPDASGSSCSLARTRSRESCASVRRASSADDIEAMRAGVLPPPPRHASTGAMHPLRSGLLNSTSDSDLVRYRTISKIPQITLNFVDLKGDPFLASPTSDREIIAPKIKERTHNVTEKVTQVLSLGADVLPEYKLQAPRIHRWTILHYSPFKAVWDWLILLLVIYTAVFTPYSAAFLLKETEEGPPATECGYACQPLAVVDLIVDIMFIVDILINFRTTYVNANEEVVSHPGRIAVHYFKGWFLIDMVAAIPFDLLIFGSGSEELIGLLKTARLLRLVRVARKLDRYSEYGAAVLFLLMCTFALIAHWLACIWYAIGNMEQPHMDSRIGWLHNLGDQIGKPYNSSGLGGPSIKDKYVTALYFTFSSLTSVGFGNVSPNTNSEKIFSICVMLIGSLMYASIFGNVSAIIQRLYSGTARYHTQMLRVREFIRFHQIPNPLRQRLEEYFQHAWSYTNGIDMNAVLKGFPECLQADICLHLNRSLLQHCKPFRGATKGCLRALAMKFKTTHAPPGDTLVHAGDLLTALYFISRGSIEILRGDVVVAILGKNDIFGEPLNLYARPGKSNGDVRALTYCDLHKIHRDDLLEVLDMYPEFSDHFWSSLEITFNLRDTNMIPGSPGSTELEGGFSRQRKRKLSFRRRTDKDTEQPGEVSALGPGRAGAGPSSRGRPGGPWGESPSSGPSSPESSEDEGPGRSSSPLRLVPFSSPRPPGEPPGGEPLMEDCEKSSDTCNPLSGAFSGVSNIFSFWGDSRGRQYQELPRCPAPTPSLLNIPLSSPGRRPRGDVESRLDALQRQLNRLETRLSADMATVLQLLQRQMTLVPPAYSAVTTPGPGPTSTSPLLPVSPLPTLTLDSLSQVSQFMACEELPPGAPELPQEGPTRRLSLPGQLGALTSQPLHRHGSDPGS
row,SMILES,"hERG current change (%, negative = inhibition) at 10uM [%]"
1,CC(=O)Nc1ccc(NC(=O)c2sc(-c3ccccc3)nc2C)cc1,10.6
2,Cc1ccc2c(cnn2C(=O)CCC(=O)NC2CCCC2)c1,-10.3
3,Cc1nc2ccccc2c(=O)n1-c1ccc(Cl)c(Cl)c1,-8.26
4,COc1ccccc1NS(=O)(=O)c1cc(NC(=O)C(C)(C)C)ccc1N1CCOCC1,-36.4
5,CCOc1ccccc1NC1=C(Cl)C(=O)N(c2ccc(OC)cc2)C1=O,-10.4
6,NS(=O)(=O)c1ccc(CCNc2nc(CN3CCCCC3)nc3sc4c(c23)CCC4)cc1,-72.9
7,O=C(CCN1CCN(C(c2ccccc2)c2ccccc2)CC1)N/N=C/c1ccc(O)cc1O,-53.1
8,O=[N+]([O-])c1ccc(C2=NN(CCO)C(=Nc3ccc(OC(F)(F)F)cc3)SC2)cc1,-13.5
9,COc1ccccc1NC(=O)Cn1nc(-c2ccncc2)nc1SCC(=O)NC1CCCC1,-20.2
10,CC(C)C[C@H](NC(=O)C1CC(=O)N(c2ccc3c(c2)OCO3)C1)C(=O)NC1CCCCC1 (some centres unmarked),22.4
11,Cc1ccc(SCC(=O)Nc2oc(C)c3c(C)n[nH]c(=O)c23)cc1C,-27.6
12,Cc1nc(-c2cccc(S(=O)(=O)N3CCC(C)CC3)c2)cs1,-13.4
13,CCOC(=O)c1c(CN2CCC(C)CC2)oc2ccc(OC)cc12,-51.2
14,Cc1c(NC(=O)CN2CCC(C(N)=O)CC2)cccc1[N+](=O)[O-],26.4
15,CC1Cc2ccccc2N1C(=O)CSc1nnc2n1C(C)(C)Cc1ccccc1-2 (centres unmarked),-3.06
16,O=C(c1ccco1)N1CCN(Cc2nc(Cc3ccccc3)no2)CC1,-8.87
17,O=[N+]([O-])c1ccc2c(c1)nc1n2CCN(c2ccccc2)C1,-26.1
18,O=C(Nc1ccnn1C1CCN(Cc2ccccc2F)CC1)C1CCCC1,-45.4
19,COc1ccc(C(c2nnnn2C2CCCC2)N2CCN(C3CCCC3)CC2)cc1OC.Cl (centres unmarked),-22.7
20,COc1ccc(N2CC(C(=O)Nc3ccccc3C(=O)NC3CC3)CC2=O)cc1 (centres unmarked),-38.8
21,Cc1ccc(C(C(=O)NCc2ccco2)N(C(=O)CNC(=O)c2cccs2)c2ccc(C)cc2)cc1 (centres unmarked),27.3
22,Cc1cc(NC(=O)C(Cl)c2ccccc2)no1 (centres unmarked),-0.0237

row,SMILES,"hERG current change (%, negative = inhibition) at 10uM [%]"
1,Cc1oc(-c2cccc(Cl)c2)nc1CN1CCCC(C(=O)NC(C)c2ccc3c(c2)OCCO3)C1 (centres unmarked),-57.5
2,Cc1oc(-c2cccc(F)c2)nc1CN1CCCN(C(=O)c2ccco2)CC1,-74.7
3,COC(=O)c1ccc(C(=O)OC)c(NC(=O)CCS(=O)(=O)Cc2ccccc2)c1,-2.41
4,CCOCCCNC(=O)c1cccc(OC2CCN(S(C)(=O)=O)CC2)c1,12.6
5,CCOc1ncccc1C(=O)N(CC)CC(=O)NCc1ccc(F)cc1,7.12
6,CC(C#N)(NC(=O)CN1CCN(S(=O)(=O)c2ccccc2Cl)CC1)C1CC1 (centres unmarked),5.18
7,Cn1c(=O)c2c(nc(SCCN3CCCCC3)n2Cc2ccccc2)n(C)c1=O,-76
8,CC(=O)c1ccc(NC(=O)/C(=C\c2ccco2)NC(=O)c2ccco2)cc1,-15.9
9,COc1ccc2[nH]c(CN3CCC(n4nccc4NC(=O)C4CC4)CC3)c(C)c2c1,-63.3
10,CN(Cc1ccccc1)C(=O)Nc1ccccc1,7.49
11,COc1ccc(C(=O)N/N=C/c2ccc(OC)c(CN3CCc4cc(OC)c(OC)cc4C3C)c2)cc1 (centres unmarked),-76
12,COCCNC(=S)N(CCc1c(C)[nH]c2ccc(F)cc12)Cc1cccnc1,-21.5
13,CCOc1ccc(CN(C)CC(=O)NCc2ccc(F)cc2)cc1,-74
14,N#Cc1cccc(C(c2nnnn2CCc2ccccc2)N2CCN(C3CCCCC3)CC2)c1 (centres unmarked),-61
15,CC(=O)NC(CC(=O)Nc1nc(-c2ccccc2)c(C(C)=O)s1)c1ccccc1 (centres unmarked),-44.4
16,CCc1cc2c(NC(Cc3c[nH]c4ccccc34)C(=O)O)nc(C)nc2s1 (centres unmarked),31.3
17,Oc1cccnc1Sc1cccc(C(F)(F)F)c1,18.6
18,COc1ccc(C(=O)O)cc1S(=O)(=O)NCc1cccnc1,19.4
19,Cc1ccc(CC(=O)O/N=C(\N)Cc2ccc([N+](=O)[O-])cc2)cc1,0.827
20,Cc1cc(C)nc(/N=C(\N)Nc2ccc(CC(=O)OC(C)C)cc2)n1,-67.6
21,O=C(NCCCN1CCOCC1)c1onc(CSc2ccncc2)c1C(=O)NCCCN1CCOCC1,-5.25
22,COc1ccc(NC(=O)CSc2nnc(C3CCCCC3)n2N)cc1OC,21.9
